The source of these data is PubChem BioAssay (NCI).

Assay [1] is described as follows: NCI Yeast Anticancer Drug Screen. Data for the rad50 strain (AID 155).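 Also: 0% = growth of vehicle-only cultures of the same strain.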 To be noted: S. cerevisiae rad50 strain growth inhibition, stronger effect = higher value. In short, it runs like this:
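Relative growth inhibition (compound vs vehicle) was measured in yeast with a defined repair-gene alteration.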

Assay [2] can be described thus: NCI Yeast Anticancer Drug Screen. Data for the mec2-1 strain (AID 157). To be noted: S. cerevisiae mec2-1 strain, stronger effect = higher value. In short, it runs like this:
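Compounds were applied to mec2-1 yeast cells. Their growth was then compared with that of vehicle-treated cultures to give growth inhibition.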

A short description of assay [3]: NCI Yeast Anticancer Drug Screen. Data for the sgs1 mgt1 strain (AID 161).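 Also: 0% = growth of cultures given vehicle only.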 To be noted: S. cerevisiae sgs1 mgt1 strain, stronger effect = higher value. Summed up:
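This yeast growth screen uses a strain with defined DNA-repair lesions; compound-treated growth is compared with vehicle-treated growth.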

Assay [4] is described as follows: NCI Yeast Anticancer Drug Screen. Data for the cln2 rad14 strain (AID 165).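 Also: 0% = growth equal to vehicle treated cultures.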 To be noted: S. cerevisiae cln2 rad14 strain, stronger effect = higher value. In short, it runs like this: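 Strain: cln2 rad14 yeast, altered in cell cycle control and DNA damage repair. Read-out: growth inhibition vs vehicle.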
A short description of assay [5]: NCI Yeast Anticancer Drug Screen. Data for the bub3 strain (AID 167). Particulars: S. cerevisiae bub3 mutant strain, stronger effect = higher value. In short, it runs like this: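 Screening used yeast with an engineered genetic alteration affecting cell cycle control. Compound-exposed cultures were compared with vehicle cultures, and reduced growth was taken as inhibition.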

The nature of assay [6]: NCI Yeast Anticancer Drug Screen. Data for the mlh1 rad18 strain (AID 175). To be noted: S. cerevisiae mlh1 rad18 strain growth inhibition, stronger effect = higher value. In short, it runs like this:
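A repair-deficient yeast strain is exposed to test compound, and growth is scored relative to vehicle-treated controls.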

The mark [7] stands for this setting: at 5.0 µM (retest, dose inferred, filed as 0.5).
Where [8] appears, read: at 50.0 µM (retest, dose inferred, filed as 5.0).

This is part of a sample that, as a whole, favours compounds with a hit. Of some 79,000 tested, about 15% had one in any assay. A number with no mark means an inactive call. Active and inactive are the calls of the source. Rule as the data show it: active = growth inhibition above about 70%; inactive = the rest.

Turning to `Nc1ccc(SCCCc2c(N)nc(N)nc2N)cc1`, the growth inhibition was -8% in assay [1] (setting [7]); 4% in assay [1] (setting [8]); 57.5% in assay [1] (at 50.0 µM); 1% in assay [2] (setting [7]); -8% in assay [2] (setting [8]); 92.2% (active) in assay [2] (at 50.0 µM). Besides, the growth inhibition in assay [3] (setting [7]) was 27%; in assay [3] (setting [8]) it was 11%; in assay [3] (at 50.0 µM), 20.6%; in assay [4] (setting [7]), -16%; in assay [4] (setting [8]), -17%; in assay [4] (at 50.0 µM), 91.8% (active). In addition, the growth inhibition in assay [5] (setting [7]) is -9%; in assay [5] (setting [8]), -12%; in assay [5] (at 50.0 µM), 95% (active); in assay [6] (setting [7]), 6%; in assay [6] (setting [8]) it was 32%; in assay [6] (at 50.0 µM) it was 82.2% (active).

For `Cc1nc(N)nn1C`, the growth inhibition is -1% in assay [1] (setting [7]); 10% in assay [1] (setting [8]); 2.9% in assay [1] (at 50.0 µM); 0% in assay [2] (setting [7]); -2% in assay [2] (setting [8]); 6.1% in assay [2] (at 50.0 µM). Further, the growth inhibition in assay [3] (setting [7]) was -3%; in assay [3] (setting [8]) it was -1%; in assay [3] (at 50.0 µM) it was -3.55%; in assay [4] (setting [7]) it was -4%; in assay [4] (setting [8]) it was 0%; in assay [4] (at 50.0 µM), 6.7%. The growth inhibition in assay [5] (setting [7]) was 0%; in assay [5] (setting [8]), -2%; in assay [5] (at 50.0 µM) it was 44.2%; in assay [6] (setting [7]), 1%; in assay [6] (setting [8]), 2%; in assay [6] (at 50.0 µM), -0.4%.

On to `COc1ccc(C2c3cc4c(cc3OC(O)(CO)C2C(=O)O)OCO4)cc1` (stereo not given) (tested in a mixture with another compound), for which the growth inhibition in assay [1] (setting [7]) is -6%; in assay [1] (setting [8]), 86% (active); in assay [1] (at 50.0 µM), 53.5%; in assay [2] (setting [7]), -11%; in assay [2] (setting [8]) it was 75% (active); in assay [2] (at 50.0 µM), 81.3% (active). Besides, the growth inhibition in assay [3] (setting [7]) is -6%; in assay [3] (setting [8]), 40%; in assay [3] (at 50.0 µM), 27.8%; in assay [4] (setting [7]), -6%; in assay [4] (setting [8]) it was 90% (active); in assay [4] (at 50.0 µM) it was 37%. Further, the growth inhibition in assay [5] (setting [7]) was -18%; in assay [5] (setting [8]), 95% (active); in assay [5] (at 50.0 µM), 87% (active); in assay [6] (setting [7]), -8%; in assay [6] (setting [8]), 89% (active); in assay [6] (at 50.0 µM), 81.8% (active).

As to `Cc1ncc(Br)c(C(=O)O)n1`, the growth inhibition was 0% in assay [1] (setting [7]); -7% in assay [1] (setting [8]); 6.65% in assay [1] (at 50.0 µM); 1% in assay [2] (setting [7]); 3% in assay [2] (setting [8]); 19.3% in assay [2] (at 50.0 µM). The growth inhibition is 5% in assay [3] (setting [7]); -3% in assay [3] (setting [8]); 3.1% in assay [3] (at 50.0 µM); -5% in assay [4] (setting [7]); 1% in assay [4] (setting [8]); 34.2% in assay [4] (at 50.0 µM). The growth inhibition in assay [5] (setting [7]) was -4%; in assay [5] (setting [8]), -6%; in assay [5] (at 50.0 µM), 0.75%; in assay [6] (setting [7]), -1%; in assay [6] (setting [8]), -8%; in assay [6] (at 50.0 µM), 52.9%.

For the compound `O=C1OC2(CCN(Cc3ccccc3)CC2)C(=O)N1c1cccc(Cl)c1`, the growth inhibition is -1% in assay [1] (setting [7]); 35% in assay [1] (setting [8]); 79.5% (active) in assay [1] (at 50.0 µM); -8% in assay [2] (setting [7]); 22% in assay [2] (setting [8]); 18.5% in assay [2] (at 50.0 µM). Also, the growth inhibition was 28% in assay [3] (setting [7]); 58% in assay [3] (setting [8]); 76.5% (active) in assay [3] (at 50.0 µM); 60% in assay [4] (setting [7]); 52% in assay [4] (setting [8]); 40.8% in assay [4] (at 50.0 µM). The growth inhibition was 14% in assay [5] (setting [7]); 81% (active) in assay [5] (setting [8]); 52.8% in assay [5] (at 50.0 µM); 3% in assay [6] (setting [7]); 37% in assay [6] (setting [8]); 62.5% in assay [6] (at 50.0 µM).

As for `CN(C)CCCNc1c2ccccc2nc2cccc([N+](=O)[O-])c12`, the growth inhibition is 93% (active) in assay [1] (setting [7]); 99% (active) in assay [1] (setting [8]); 89.4% (active) in assay [1] (at 50.0 µM); 95% (active) in assay [2] (setting [7]); 99% (active) in assay [2] (setting [8]); 93% (active) in assay [2] (at 50.0 µM). Also, the growth inhibition was 95% (active) in assay [3] (setting [7]); 99% (active) in assay [3] (setting [8]); 92.8% (active) in assay [3] (at 50.0 µM); 95% (active) in assay [4] (setting [7]); 99% (active) in assay [4] (setting [8]); 89.2% (active) in assay [4] (at 50.0 µM). Also, the growth inhibition is 76% (active) in assay [5] (setting [7]); 99% (active) in assay [5] (setting [8]); 90.8% (active) in assay [5] (at 50.0 µM); 90% (active) in assay [6] (setting [7]); 98% (active) in assay [6] (setting [8]); 89.9% (active) in assay [6] (at 50.0 µM).

Consider `CC(C)(C)C(=O)OC12/C(=N/O)CCCCCC1c1ccccc12` (stereo not given), for which the growth inhibition in assay [1] (setting [7]) was -17%; in assay [1] (setting [8]), 88% (active); in assay [1] (at 50.0 µM) it was 81.8% (active); in assay [2] (setting [7]), 6%; in assay [2] (setting [8]), 92% (active); in assay [2] (at 50.0 µM) it was 86% (active). Besides, the growth inhibition was -12% in assay [3] (setting [7]); 89% (active) in assay [3] (setting [8]); 81.2% (active) in assay [3] (at 50.0 µM); 31% in assay [4] (setting [7]); 96% (active) in assay [4] (setting [8]); 85.3% (active) in assay [4] (at 50.0 µM). In addition, the growth inhibition was -9% in assay [5] (setting [7]); 93% (active) in assay [5] (setting [8]); 84.2% (active) in assay [5] (at 50.0 µM); 14% in assay [6] (setting [7]); 92% (active) in assay [6] (setting [8]); 80.5% (active) in assay [6] (at 50.0 µM).

Regarding `C[n+]1c2ccc(Cl)cc2nc2cc(-c3ccccc3)ccc21`, the growth inhibition in assay [1] (setting [7]) is 15%; in assay [1] (setting [8]) it was 98% (active); in assay [1] (at 50.0 µM), 98.6% (active); in assay [2] (setting [7]) it was 23%; in assay [2] (setting [8]), 99% (active); in assay [2] (at 50.0 µM) it was 99% (active). Besides, the growth inhibition in assay [3] (setting [7]) is 32%; in assay [3] (setting [8]) it was 99% (active); in assay [3] (at 50.0 µM), 98.9% (active); in assay [4] (setting [7]), 7%; in assay [4] (setting [8]), 98% (active); in assay [4] (at 50.0 µM) it was 98.2% (active). In addition, the growth inhibition in assay [5] (setting [7]) was 54%; in assay [5] (setting [8]) it was 98% (active); in assay [5] (at 50.0 µM), 98.9% (active); in assay [6] (setting [7]) it was 39%; in assay [6] (setting [8]), 98% (active); in assay [6] (at 50.0 µM) it was 98.6% (active).

Regarding `CN(C)c1ccc(-c2c(C#N)c(S)n(NS(=O)(=O)c3ccccc3)c(=O)c2C#N)cc1`, the growth inhibition in assay [1] (setting [7]) is 94% (active); in assay [1] (setting [8]) it was 96% (active); in assay [1] (at 50.0 µM) it was 35.4%; in assay [2] (setting [7]) it was 31%; in assay [2] (setting [8]), 95% (active); in assay [2] (at 50.0 µM), 75.3% (active). Further, the growth inhibition in assay [3] (setting [7]) is 38%; in assay [3] (setting [8]) it was 95% (active); in assay [3] (at 50.0 µM), 61.2%; in assay [4] (setting [7]), 50%; in assay [4] (setting [8]), 69%; in assay [4] (at 50.0 µM), 31.8%. For the same compound, the growth inhibition is 45% in assay [5] (setting [7]); 93% (active) in assay [5] (setting [8]); 58.1% in assay [5] (at 50.0 µM); 91% (active) in assay [6] (setting [7]); 94% (active) in assay [6] (setting [8]); 60.7% in assay [6] (at 50.0 µM).

As for `Cc1ccc(S(=O)(=O)N/N=C/c2oc(-c3cccc([N+](=O)[O-])c3)c(-c3cccc([N+](=O)[O-])c3)c2[N+](=O)[O-])cc1`, the growth inhibition is 56% in assay [1] (setting [7]); 56% in assay [1] (setting [8]); 86.7% (active) in assay [1] (at 50.0 µM); 17% in assay [2] (setting [7]); 17% in assay [2] (setting [8]); 92.7% (active) in assay [2] (at 50.0 µM). Besides, the growth inhibition in assay [3] (setting [7]) was 50%; in assay [3] (setting [8]), 50%; in assay [3] (at 50.0 µM), 92.1% (active); in assay [4] (setting [7]), 27%; in assay [4] (setting [8]), 27%; in assay [4] (at 50.0 µM) it was 91.7% (active). Moreover, the growth inhibition in assay [5] (setting [7]) is 31%; in assay [5] (setting [8]) it was 31%; in assay [5] (at 50.0 µM), 87.9% (active); in assay [6] (setting [7]) it was 57%; in assay [6] (setting [8]), 57%; in assay [6] (at 50.0 µM) it was 89.7% (active).
